# Bioassay records as filed in PubChem BioAssay.
# HTT cytoprotect – Huntington cell model cytoprotection by ATP luminescence; PC12 HTT-Q103 induced, cytoprotection, ATP luminescence, 40 h; Potency, µM (series often up to 56.4 µM), for the others: cytoprotection (ATP increase), usual class: activators; actives 0.14% (n = 230,000); note: potency is the fitted concentration of half-maximal effect; % of control where 0% means no effect; nearly all actives have a fitted effect of over 45% in size
#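 ATP quantification (ATPlite) reports survival of PC12 cells in which tebufenozide, 100 nM final, switches on Htt exon 1 with 103 glutamines linked to GFP; compounds are titrated.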
# ALDH1A1 block – ALDH1A1 (human) enzyme inhibition; P00352; Purified ALDH1A1, NADH fluorescence, propionaldehyde substrate; Potency, µM (doses to about 75.3 µM), without a hit: at the highest dose activity, negative = inhibition, most hits filed as inhibitors; actives 7.3% (n = 220,000); active = well fitted inhibition curve with a large enough effect, not every such curve was filed as active; inconclusive = small, poorly fitted or top-dose-only effect, or another doubt; inactive = no such curve, though single readings can be large or run the other way;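 note: potency is the fitted concentration of half-maximal effect; plate controls were no enzyme wells and a reference inhibitor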
# Target sequence (P00352 whole entry, looked up): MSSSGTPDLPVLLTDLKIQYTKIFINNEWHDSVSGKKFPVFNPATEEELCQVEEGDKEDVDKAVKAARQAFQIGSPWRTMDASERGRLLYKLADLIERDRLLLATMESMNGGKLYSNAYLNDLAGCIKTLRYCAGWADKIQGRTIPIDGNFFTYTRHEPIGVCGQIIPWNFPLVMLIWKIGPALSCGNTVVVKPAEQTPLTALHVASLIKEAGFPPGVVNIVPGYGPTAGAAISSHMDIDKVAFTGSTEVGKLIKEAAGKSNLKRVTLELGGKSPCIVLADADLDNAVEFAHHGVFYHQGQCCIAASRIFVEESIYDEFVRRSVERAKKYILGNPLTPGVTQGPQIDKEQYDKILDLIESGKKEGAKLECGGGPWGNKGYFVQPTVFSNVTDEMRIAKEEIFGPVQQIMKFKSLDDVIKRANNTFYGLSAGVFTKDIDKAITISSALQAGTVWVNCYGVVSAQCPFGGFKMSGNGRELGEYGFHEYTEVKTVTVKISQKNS
# HPGD block – HPGD (human) dehydrogenase inhibition. P15428. purified HPGD, NADH fluorescence kinetic, PGE2 substrate. Potency, µM, for inactives: at the highest dose activity change, negative = inhibition, most hits filed as inhibitors. actives 4.3% (n = 150,000); active = well fitted inhibition curve with a large enough effect, not every such curve was filed as active; inconclusive = small, poorly fitted or top-dose-only effect, or another doubt; inactive = no such curve, though single readings can be large or run the other way; note: potency is the fitted concentration of half-maximal effect; % is set by controls: 0 for no effect and ±100 for the full control effect
# Target sequence (P15428 whole entry, looked up): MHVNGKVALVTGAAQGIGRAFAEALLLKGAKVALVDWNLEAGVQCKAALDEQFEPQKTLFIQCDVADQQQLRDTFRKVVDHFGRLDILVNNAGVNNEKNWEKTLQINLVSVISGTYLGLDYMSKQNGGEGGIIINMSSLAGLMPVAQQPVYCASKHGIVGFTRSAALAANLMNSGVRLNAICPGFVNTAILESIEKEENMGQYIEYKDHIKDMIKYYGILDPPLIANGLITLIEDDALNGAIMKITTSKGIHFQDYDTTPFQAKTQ
#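 20 nM HPGD preincubated 15 min at room temperature with compound in 50 mM Tris-HCl pH 8, 0.01% Tween 20. Started with 1 mM NAD+ and 30 uM prostaglandin E2; NADH fluorescence (360/450 nm) read 5 times over 30-s intervals, last minus first.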
# PNC assembly inh – blocks assembly of the perinucleolar compartment; PC3M PTB-GFP, PNC prevalence imaging, 16 h; stronger effect = lower value; AID 2417; actives 3.1% (n = 140,000); activity change (PNC), negative = inhibition, % at 10 µM;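 active = readout at or below -70, meaning at least 70% loss of cells showing the perinucleolar compartment, a nuclear body marking cancer cells; inconclusive = readout between -30 and a set limit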;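 note: plate controls were DMSO wells for no effect and camptothecin positive control wells for full effect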
#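 PC3M cells stably expressing PTB-GFP, 750–1000 cells/well, treated 16 h at 37 °C with compound (23 nl of library stock), in duplicate. After paraformaldehyde fixation and Hoechst stain, imaged at 20x; PNC prevalence scored by image analysis.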
# HttQ103 aggreg – mutant huntingtin aggregation inhibition | PC12 HttQ103-GFP aggregates, Acumen cytometry, 40 h | actives 1.1% (n = 220,000) | AID 1688 | Potency, µM (titrated, usually from 46.1 µM), for inactives: top-dose activity change, negative = inhibition, hits mostly inhibitors; note: potency is the fitted concentration of half-maximal effect; % is set by controls: 0 for no effect and ±100 for the full control effect; nearly all actives have a fitted effect of over 60% in size
#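 Aggregates are detected as GFP objects 1–25 µm with signal 6 STDEV over background in lysates of induced PC12 cells. These carry Huntingtin exon 1 with 103 glutamines fused to GFP under an ecdysone promoter; compounds titrated.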
# CBFb RUNX1 block – blocks binding between human CBF-beta and RUNX1. AID 1477. Q01196+Q13951. 230,000 tested, under 10 active. Potency, µM (highest dose often 59.8 µM), for inactives: at the highest dose activity, negative = inhibition, most hits filed as inhibitors. AlphaScreen CBFb-His/RUNX1-biotin binding, biochemical; note: % of control where 0% means no effect
#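 Compounds were screened at multiple concentrations against a preformed CBF-beta(His)/RUNX1(biotin) complex (30 nM of each) for 15 min at room temperature, followed by 90 min with nickel and streptavidin beads and AlphaScreen reading.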
# Active calls of the source: *; ? = inconclusive; · = not tested or not shown; [ ] = dose if it differs, or a comment. The list is not random: actives were taken first. Their share in the collection is about 11%. Unless noted, calls come from the whole dose curve; as a rule, active = well fitted curve in the direction sought with a large enough effect; inconclusive = small, poorly fitted or top-dose-only effect, or another doubt; inactive = no such curve, though single readings can be large; an effect the other way counts as inactive or inconclusive.
SMILES,HTT cytoprotect,ALDH1A1 block,HPGD block,PNC assembly inh,HttQ103 aggreg,CBFb RUNX1 block
O=C(Nc1cccc([N+](=O)[O-])c1)c1ccncc1,-7%[10 µM],-11%,-11%,7,6%,4%
CCNS(=O)(=O)c1ccc(NC(=S)NCc2ccco2)cc1,33%[10 µM],22µM*,-17%,1,-13%,-6%
Oc1cc2c(cc1O)[C@H](c1ccccc1)CNCC2,27%,4%,28µM*,·,·,8%[21.7 µM]
CC(C)OC(=O)[C@@H]1CC[C@H](C)[C@@H](CCC[C@@H]2C[C@@H](O)C[C@H](CC#N)O2)O1,·,-8%,2%,·,·,-4%
CC(C)N(C)C,1%,7%,-8%,·,·,5%[21.7 µM]
CCc1cc(C(=O)O)c(NC(=O)C(c2ccccc2)c2ccccc2)s1,-29%,13µM*,-1%,-3,-23%,-7%
O=C(Nc1nnc(SCC(=O)N2CCOCC2)s1)c1ccccc1Cl,-73%[10 µM],22µM*,?,-9,4%,5%
COc1ccc2nc(NC(=O)C3CCN(S(=O)(=O)c4cccs4)CC3)sc2c1,-53%,-15%,-15%,?,?,-2%
Cc1ccc(OCC(=O)c2ccc(Cl)s2)c([N+](=O)[O-])n1,16%[10 µM],2.2µM*,·,·,22%,-18%
COC(=O)[C@@]1(Cc2ccccc2)[C@H]2c3cc(C(=O)N(C)C)n(Cc4ccccc4)c3C[C@H]2CN1C(=O)c1ccccc1,11%,-3%,-13%,·,·,-14%
COc1ncc2ncc(=O)n(C)c2n1,14%,-8%,-16%,·,·,·
Cc1ccc(S(=O)(=O)NC(=O)NC(C)(C)C)cc1,-2%,7%,0%,-29,7%,2%
COc1ccc(/C=N/NC(=O)COc2ccccc2-c2ccccc2)cc1,12%[10 µM],-7%,-23%,-115*,13%,5%
Cc1ccc(C(=O)O)cc1-c1ccc(/C=C2\SC(=O)N(CC(=O)Nc3ccccc3)C2=O)o1,-14%,?,·,·,4%[9.22 µM],-8%
N#Cc1cccc(-c2nccc(NCc3cccnc3)n2)c1,-28%,?,·,·,·,·
O=C(Cn1cnc2c(nnn2Cc2ccc(F)cc2)c1=O)NCc1ccco1,27%[10 µM],6%,16µM*,37,3%,-6%
O=C(O)C(NS(=O)(=O)c1cccc2cccnc12)c1ccccc1 (configuration not stated),-2%,·,·,·,·,·
COc1ccc(-c2nc3cnc(OC)nc3n(CCc3ccccc3)c2=O)cc1,-23%,?,·,·,·,·
CC(C)C1Nc2ccc(S(N)(=O)=O)cc2C2C=CCC21 (configuration not stated),12%[0.074 µM],20µM*,-27%,?,-10%,-14%
O=S(=O)(CCN1C=CC(C(F)(F)F)=NCC1)c1ccc(Cl)cc1Cl,14%[10 µM],13µM*,·,·,6%[9.22 µM],-7%
CCC(=O)NC(c1cccs1)c1ccc2cccnc2c1O (configuration not stated),-45%[10 µM],-11%,·,·,-15%[9.22 µM],-11%
O=C(NNc1cc(Cl)ccc1Cl)c1cccs1,-14%[10 µM],1.9µM*,·,·,10%[9.22 µM],5%
CCn1cc(CNC(=S)Nc2cccc3ccccc23)cn1,·,6.3µM*,·,·,0%,8%
COc1ccc(S(=O)(=O)NC(C)(C)C)cc1-c1nnc2c3ccccc3c(C)nn12,2%,6%,-29%,36,30%,2%
COC(=O)Cn1nnc2c(cnn2-c2ccccc2)c1=O,-1%[10 µM],-7%,·,·,6%[9.22 µM],10%
SMILES,HTT cytoprotect,ALDH1A1 block,HPGD block,PNC assembly inh,HttQ103 aggreg,CBFb RUNX1 block
CCN(CC)S(=O)(=O)c1cccc(-c2n[nH]c(=S)n2/N=C/c2ccc(Br)cc2)c1,·,-16%,14µM*,-20,28%,-3%
CCc1ccc(C(=O)NC(=S)Nc2ccc(N3CCOCC3)cc2)cc1,-37%,11µM*,·,·,-19%,?
N=C1S/C(=C\c2ccco2)C(=O)N1c1ccc2c(c1)OCO2,-21%,?,·,·,17%,-29%
N#C/C(=C\c1ccc(-c2cccc([N+](=O)[O-])c2)o1)c1nnc(N2CCOCC2)n1-c1ccccc1,-51%,7.9µM*,·,·,?,-3%
COCCN1C(=O)/C(=C/c2ccc(Oc3ccc([N+](=O)[O-])cn3)c(OC)c2)SC1=Nc1ccccc1,-3%[10 µM],0.4µM*,-15%,?,11%,4%
CC(C)(C)OC=O,2%,6%,-16%,·,·,0%[21.7 µM]
O=C1Nc2ccccc2N=C(c2ccccc2)C1Br (configuration not stated),-15%[10 µM],16µM*,·,·,-12%[9.22 µM],-8%
COc1ccc(CCNC(=O)c2ccc(CN3CCC(Cc4ccccc4)CC3)cc2)cc1OC,-19%[0.074 µM],8%,3%,6,19%,-3%
Nc1c(Cl)cc(Cl)cc1Cl,-9%,-3%,-10%,·,·,19%[21.7 µM]
Cn1c(=O)c([N+](=O)[O-])c(NCCc2ccccc2)c2ccccc21,8%[1.9 µM],-8%,16µM*,?,-7%,-10%
O=C(O)/C=C/C(=O)NC1CCCCC1,-58%[10 µM],2%,-19%,?,3.5µM*,13%
CCCCNc1nc(C)nc2c1nc(-c1ccccc1)n2CC1CCCN1CC (configuration not stated),-31%,?,?,·,·,6%
Cc1ccc2c(c1)C(=O)C(=O)N2CCOc1ccccc1,-80%[10 µM],1.3µM*,·,·,-7%[9.22 µM],-10%
CC(=NC1CCCCC1)c1ccccc1O,-9%[10 µM],?,-7%,·,·,·
Cn1cc([N+](=O)[O-])c(C(=O)Nc2cc(Oc3cccnc3)cc([N+](=O)[O-])c2)n1,-42%,13µM*,-7%,?,?,-4%
CCNc1ncc2nc(C)c(=O)n(Cc3cccc(OC)c3)c2n1,-37%,?,?,·,·,·
CC1CCN(C(=O)CNS(=O)(=O)c2ccc(Br)s2)CC1,-4%,8.9µM*,-23%,-24,-7%,4%
N#Cc1c(NC(=O)COC(=O)c2ccc(S(=O)(=O)N3CCCC3)cc2)sc2c1CCCCC2,-6%[10 µM],10µM*,·,-14,?,5%
CC(C)(C)N(NC(=O)OCc1ccccc1)C(=O)c1ccccc1Cl,·,2%,-4%,-17,-2%,2%
Cn1ncc([N+](=O)[O-])c1C(=O)Nc1nccs1,-8%[10 µM],0%,?,-105*,-2%,2%
COc1ccc(C(=O)N2CCCc3ccccc32)cc1,-4%,?,-22%,?,19%,6%
CCCCCC(=O)NC(NC(=S)N1CCOCC1)C(Cl)(Cl)Cl (configuration not stated),12%[10 µM],3%,-20%,?,14%,3%
Cc1cc(C)n(CCC(=O)N/N=C/c2ccc(Br)c([N+](=O)[O-])c2)n1,-3%[10 µM],·,·,·,-11%[9.22 µM],1%
